Shown are actives, neighbours in structure and some others; about 1.3% of the full set was active somewhere.
WRN helicase inh: WRN helicase (human) inhibition. WRN helicase unwinding, fluorescent forked duplex, kinetic. Potency, µM (highest dose often 114 µM), inactives show at the top dose activity change, negative = inhibition, usual class: inhibitors. actives 0.46% (n = 360,000). AID 651768. Q14191; further: potency means the concentration at half of the fitted maximal effect; on the % scale 0 is the no-effect control and ±100 the full control effect; nearly all actives have a fitted effect of over 55% in size
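Enzyme (20 nM final) and test compound sit together 15 min at room temperature before substrate addition. Substrate is a single-forked duplex oligonucleotide (100 nM) labelled with fluorophore and quencher, with 2 mM ATP; helicase unwinding raises red fluorescence, read kinetically.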
FEN1 inh: inhibitors of human flap endonuclease 1; P39748; Recombinant FEN1 flap cleavage, fluorescence, 15 min; Potency, µM (series often up to 114 µM), for the others: top-dose activity change, negative = inhibition, actives largely listed as inhibitors; actives 0.35% (n = 390,000); further: potency means the concentration at half of the fitted maximal effect; on the % scale 0 is the no-effect control and ±100 the full control effect; nearly all actives have a fitted effect of over 65% in size
Target sequence (P39748 whole entry, looked up): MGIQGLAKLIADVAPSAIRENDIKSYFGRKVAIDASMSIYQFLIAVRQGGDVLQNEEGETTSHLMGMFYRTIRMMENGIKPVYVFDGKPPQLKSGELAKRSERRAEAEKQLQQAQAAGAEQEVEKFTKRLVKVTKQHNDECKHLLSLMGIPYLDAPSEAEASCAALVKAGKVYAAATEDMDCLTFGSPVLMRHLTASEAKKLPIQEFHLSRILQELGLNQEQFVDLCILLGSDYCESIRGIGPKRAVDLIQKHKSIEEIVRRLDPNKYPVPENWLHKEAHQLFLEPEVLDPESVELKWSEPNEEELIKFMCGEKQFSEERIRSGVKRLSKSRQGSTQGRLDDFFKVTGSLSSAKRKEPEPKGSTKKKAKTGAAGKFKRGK
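FEN1 at 10 nM, compound pretreatment for 15 min (room temperature), 50 nM final substrate to initiate; endpoint reads at 0 and 15 min; DMSO-only plates used as vehicle background.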
Pin1 inh: inhibitors of human Pin1; Pin1 FP peptide displacement, HiFluor488, 10 min; actives 0.009% (n = 390,000); Potency, µM (titrated, usually from 115 µM), for the others: top-dose activity, negative = inhibition, usual class: inhibitors; Q13526; AID 504891; active means well fitted inhibition curve with a large enough effect in the polarisation, with a control signal flat, not every such curve was filed as active; inconclusive means small, poorly fitted or top-dose-only effect, or effect the other way, or a change in a side signal; inactive means no such curve, though single readings can be large or run the other way; the % refers to the polarisation; further: potency means the concentration at half of the fitted maximal effect; on the % scale 0 is the no-effect control and ±100 the full control effect
Target sequence (Q13526 whole entry, looked up): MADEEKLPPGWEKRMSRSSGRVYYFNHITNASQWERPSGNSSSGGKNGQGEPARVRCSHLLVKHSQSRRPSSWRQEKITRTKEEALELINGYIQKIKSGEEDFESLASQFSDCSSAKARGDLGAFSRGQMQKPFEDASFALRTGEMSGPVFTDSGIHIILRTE
PI5P4K alpha inh: PI5P4K alpha (human) kinase inhibition; P48426; PI5P4Kalpha enzyme, ADP-Glo luminescence, 60 min; stronger effect = lower value; max response, %; actives 1.2% (n = 330,000); AID 652105; active means max response of -50% or lower; inconclusive means between -30% and -50%; inactive means -30% or higher; further: value at the top dose of about 77 µM; on the % scale 0 is the no-effect control and ±100 the full control effect
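Quantitative HTS of the MLSMR library against PI5P4Kalpha with substrate. ATP added last at 5 microM final; room temperature, 60 minutes. Remaining ATP depleted, ADP converted and read as luminescence.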
GRP78 ERSR act: induces the endoplasmic reticulum stress response in human glioma cells; Potency, µM, for inactives: top-dose activation, most hits filed as activators; U87-MG GRP78 promoter luciferase reporter, 16 h; actives 0.02% (n = 420,000); further: potency means the concentration at half of the fitted maximal effect; series mostly up to about 76 µM; % of control where 0% means no effect; nearly all actives have a fitted effect of over 35% in size
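Stably transfected U87-MG glioma cells carrying a GRP78-based luciferase sensor; 16 h compound incubation. Luminescence end-point read 10 min after Bright-Glo addition at room temperature.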
Tb PGK inh: T. brucei PGK inhibition | PGK/GAPDH coupled, Kinase-Glo luminescence, 60 min | Potency, µM (doses to about 57.5 µM), for inactives: at the top dose activity change, negative = inhibition, most hits filed as inhibitors | actives 0.043% (n = 380,000) | AID 602233; further: potency means the concentration at half of the fitted maximal effect; on the % scale 0 is the no-effect control and ±100 the full control effect; nearly all actives have a fitted effect of over 60% in size
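Recombinant glycosomal PGK reaction used 1,3-bisphosphoglycerate generated in-well by GAPDH (100nM final) in 100mM TEA pH 7.6, 5mM MgCl2, 0.01% Tween-20. After 60 minutes at room temperature, ATP was read by Kinase-Glo Plus luminescence end-point.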
ADP-Glo counter: ADP-Glo luciferase interference, PI5P4K counter-screen; ADP-Glo detection counter-screen, luciferase luminescence, no enzyme; Potency, µM (series often up to 76.9 µM), inactives show at the highest dose activity change, negative = inhibition, most hits filed as inhibitors; shares compounds with PI5P4K alpha inh; 1,100 tested, under 10 active; AID 743285
Numbers without * were called inactive; i = inactive; ? = inconclusive; . = not tested or not shown; [ ] = remark or other dose. Unless noted, the call rests on the fitted dose curve; in most records, active means well fitted curve in the direction sought with a large enough effect; inconclusive means small, poorly fitted or top-dose-only effect, or another doubt; inactive means no such curve, though single readings can be large; an effect the other way counts as inactive or inconclusive.

SMILES	WRN helicase inh	FEN1 inh	Pin1 inh	PI5P4K alpha inh	GRP78 ERSR act	Tb PGK inh	ADP-Glo counter
COc1cc(CNc2ccc(N3CCCC3)cc2)cc(Cl)c1OC	-12%	-18%	2%	-66*	-9%	10%	-4%
O=C(NCc1ccco1)c1ccc(S(=O)(=O)N2CCOCC2)cc1	-10%[57.1 µM]	-1%	-4%	-53*	-4%	-3%	0%
O=C(Oc1c(CN2CCOCC2)cc(Cl)c2cccnc12)c1ccccc1	-6%	-16%	-7%	4	-1%	-8%	.
O=C(CCCCl)NC1=NN(c2ccccc2)C(=O)C1	?	-3%	-10%	-1	1%	-5%	.
Cc1cc(NC(=O)c2sc(Nc3cccc(C(F)(F)F)c3)nc2N)no1	-12%	-11%	12%	-67*	-6%	-1%	2%
CCc1c(C)sc(NC(=O)c2ccoc2C)c1C(N)=O	?	-5%	1%	-66*	-2%	-9%	-3%
C[C@@H]1C=C(C(=O)NCc2nc3ccccc3[nH]2)O[C@H](OCCCCO)C1	2%	-2%	-1%	-27	0%	-1%	-3%
COc1ccccc1-c1ccnc(-n2ncc(C(=O)NCCc3ccccn3)c2C)n1	.	.	.	.	-1%	.	.
O=C(COc1ccc([N+](=O)[O-])cc1)Nc1cccnc1	-13%	4%	12%	-54*	-1%	-7%	-2%
COc1ccccc1C1CN(Cc2c(C)nn(C)c2Cl)Cc2ccccc2O1 (stereo not given)	.	.	.	.	-5%	.	.
Cc1ccccc1NC(=O)c1cc(-c2ccco2)nc2ccccc12	?	-23%	?	?	1%	?	.
O=C(c1ccc(-c2ccc([N+](=O)[O-])cc2)o1)N1CCN(S(=O)(=O)c2cccs2)CC1	-17%	-4%	6%	-51*	-1%	0%	-9%
Cc1onc(-c2c(F)cccc2Cl)c1C(=O)NCc1ccco1	3%	8%	4%	1	-2%	-2%	.
COc1ccc2cnnc(SCC(=O)Nc3ccc(C(C)=O)cc3)c2c1OC	-9%	-7%	-1%	-4	0%	1%	.
COc1ccc(NC(=O)CN(C)C(=O)c2cc(-c3ccco3)nc3ccccc23)cc1	63µM*	?	.	-74*	-3%	?	-5%
CC(=O)c1ccc(F)c(-c2cc(C)cc3c2OC(CNC(=O)c2cccnc2)C3)c1 (stereo not given)	.	.	.	.	-3%	.	.
CSCCOC(=O)c1[nH]c2c(c1C)C(=O)CC(c1ccco1)C2 (stereo not given)	56µM*	?	?	-66*	-4%	-27%	5%
COc1ccc(/C=C2/CC/C(=C\c3ccc(OC)c(OC)c3OC)C2=O)c(OC)c1OC	-4%	0%	25%	1	-3%	-1%	.
CCOc1ccc2nc(N3CCCC3C(=O)N3CCC(c4nc5ccccc5o4)CC3)nc(C)c2c1 (stereo not given)	.	.	.	.	-2%	.	.
Cc1ccc2cc(CCl)c(Cl)nc2c1	-4%	-2%	0%	-79*	-1%	0%	0%
COc1ccccc1N1CCN(c2nc(CNC(=O)c3ccc4c(c3)OCO4)nc3ccccc23)CC1	.	.	.	.	-4%	.	.
Cc1ccc(C(=O)Nc2cccc(-c3nc(CNC(=O)c4cccc(N(C)C)c4)c(C)o3)c2)s1	.	.	.	.	2%	.	.
Cc1oc2ccc(OCc3ccccc3Cl)cc2c1C(=O)O	1%	16%	1%	-61*	2%	1%	-5%
Cc1cc2c(s1)c(/C=N/O)c(C(=O)NCc1ccccc1F)n2C	.	.	0%	.	.	.	.
O=C1CCN(Cc2ccco2)C(=S)N1	0%	-6%	-4%	11	4%	-6%	.
Cc1onc(-c2c(F)cccc2Cl)c1C(=O)OCC(=O)NCc1ccco1	0%	-1%	?	-51*	1%	-6%	-5%
